Sampled rows, rich in hits. Any-hit rate of the full collection: about 2.8%.
PolyA inhibitor: blocks polyadenylation in yeast reporter cells; 0.02% of 300,000 active; AID 1875; S. cerevisiae SKY197-pL101 polyadenylation reporter, beta-gal luminescence; efflux-impaired pdr1/pdr3 knockout yeast; score 100 = 6 SD above DMSO; activity score, % at 12 µM;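 active means lowest replicate activity score at least 50, where 100 means six control SD above control mean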;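 further: yeast exposed to compound for 9 h at 30 °C; higher score means more reporter readthrough which indicates perturbed polyadenylation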
AHR act: activates the human aryl hydrocarbon receptor | P35869 | AHR-responsive luciferase reporter cells, luminescence | activation, % at 5 µM | 2.5% of 320,000 active | AID 2796; in the data active means activation above about 47%;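 further: 0% = vehicle wells and 100% = reference agonist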
p-CIP stab down: p/CIP protein destabilization | decrease of EGFP signal, % at 10 µM | Q05BA5 | F442A p/CIP-EGFP cells, EGFP fluorescence, 16 h | 0.01% of 290,000 active | AID 1984;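 active means EGFP signal decrease of at least 30% at 10 µM or well 3 SD below plate mean, unless failing retest; inactive means the rest, including hits failing retest or dose response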
Platelet DG rel: modulates dense granule release in human platelets; human platelet-rich plasma, SFLLRN dense granule ATP release, luminescence; inhibition, %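 (compounds screened at 7.5 µM in platelet-rich plasma)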; 0.22% of 300,000 active;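 active means mean replicate score, as percent of positive control, at or above 50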
HIF act: HIF pathway transcriptional activation; activation, % at 7.5 µM (by protocol); 0.32% of 300,000 active; U2OS HRE-luciferase reporter, luminescence; normalized: DMSO 0%, desferrioxamine 100%; AID 1910;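 active means mean activation of at least 10% of the iron chelator positive control signal, with at least half of replicates also reaching 10%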
* hit, by the source's call; nt = no result shown.

SMILES	PolyA inhibitor	AHR act	p-CIP stab down	Platelet DG rel	HIF act
CCCc1c(C(=O)Nc2ccc(C(F)(F)F)cc2)cnn1-c1ccccc1	-23	110*	-16	12	0
CC1CCCC(NCC(=O)Nc2ccc(C(N)=O)cc2)C1C (stereo unspecified)	-8	-3	2	-2	0
CCOc1ccccc1C(=O)NC(C)c1ccc2c(c1)OCO2 (stereo unspecified)	-16	52*	-4	8	1
O=C(/C=C/Nc1ccccc1F)c1cccs1	5	57*	-32	48	-1
COc1ccc2nc(NC(=O)c3cccs3)sc2c1	-24	-7	-7	32	21*
COc1ccc(C(=O)N/C(=C\c2cn(C)c3ccccc23)C(=O)N2CCN(C)CC2)cc1	7	23	-17	-3	0
O=C(Nc1sc2c(c1C(=O)O)CCC2)C(=O)N1CCOCC1	13	-2	3	-7	-1
COc1ccc(OCc2cc(C(=O)N3CCCC(O)C3)no2)c2ccccc12 (stereo unspecified)	-1	52*	-11	1	3
COC(=O)c1[nH]c2ccc(C)cc2c1NC(=O)CN1CCc2cc(OC)c(OC)cc2C1	2	4	-5	3	0
Cc1snnc1C(=O)NC(=S)Nc1ccccc1	-6	1	4	-44	0
COc1cc2sc3cc(NCCCN4CCOCC4)ccc3c(=O)c2cc1OC	nt	8	nt	nt	nt
Cc1ccc(NC2=CC(=O)C(=O)c3ccccc32)cc1	-22	2	-18	4	-7
CC(CCc1ccccc1)NC(=O)Cc1cccs1 (stereo unspecified)	13	2	-22	3	0
c1ccc(-c2nnc(-c3ccccn3)s2)nc1	3	65*	-6	-11	-4
O=[N+]([O-])c1ccccc1C1Nc2cccc3cccc(c23)N1	-9	75*	0	0	0
COc1ccc(OC)c(-c2csc(NC(=O)C3=COCCO3)n2)c1	12	50*	nt	2	1
Cc1cc(C)c(NC(=O)COC(=O)c2nc3nccc(C)n3n2)c(Cl)c1	nt	0	nt	nt	nt
CCOC(=O)/C(=N\Nc1ncnc2ccccc12)c1ccc(OC)cc1	-18	32	-23	-3	0
O=[N+]([O-])c1ccc(/C=N/NC(=S)Nc2ccccc2F)o1	-9	10	-6	-8	1
C#Cc1ccc([C@H]2C=C(C(=O)OCC=C)O[C@@H](OCCCCO)C2)cc1	6	49*	nt	-1	0
O=C(N/N=C/c1ccccc1O)c1cc(=O)[nH]c2ccccc12	5	7	-32	-6	11*
Cc1ccc(C(=O)Nc2oc(-c3ccccc3)cc2C#N)cc1	-19	56*	-5	9	0
c1ccc(-c2cc3ccccc3[nH]2)cc1	9	50*	6	-2	3
O=C(COc1cc2oc(=O)c3c(c2cc1Cl)CCC3)N1C[C@H]2C[C@@H](C1)c1cccc(=O)n1C2	-7	0	0	4	0
CCCc1cc(=O)[nH]c(SCC(=O)c2c[nH]c3ccccc23)n1	10	24	-4	-1	0
SMILES	PolyA inhibitor	AHR act	p-CIP stab down	Platelet DG rel	HIF act
Cc1csc(=NC(=O)c2ccccc2)n1Cc1ccco1	-27	4	-14	6	1
O=C(Nc1ccccc1C(=O)Nc1ccc2c(c1)OCO2)c1ccco1	-1	47*	-3	nt	0
COC(=O)c1ccc(NC(=S)NCCCn2ccnc2)cc1	nt	10	2	0	-1
COc1ccc(/C=N/Nc2cc(N3CCCC3)nc(N3CCCC3)n2)cc1	-15	68*	-2	0	0
COc1ccc(OCC(=O)Nc2ccc(N3CCN(C(=O)c4ccccc4)CC3)c(Cl)c2)cc1	-2	0	-5	-1	0
CCOC(=O)CSc1ccc2ccccc2n1	-13	-2	6	-7	1
CSc1nc2ncc(C(=O)O)c(N)n2n1	3	-3	1	2	0
CCNC(=O)c1ccc(C23CC4CC(CC(C4)C2)C3)o1	-24	4	-5	7	0
Cc1cc(OC(C)C(=O)NCc2ccncc2)c2c(C)c(C)c(=O)oc2c1 (stereo unspecified)	2	8	-1	-1	0
O=[N+]([O-])c1ccc(/C=N/Nc2ccccn2)cc1	-8	8	-9	1	5
CC(=O)c1ccc(S(=O)(=O)N2CCN(C(=O)CN3C(=O)NC4(CCCC4)C3=O)CC2)cc1	12	2	nt	8	1
Cc1cc(C)c2nc(/N=C(\N)NC(=O)c3ccccc3)nc(C)c2c1	1	25	-3	11	0
CCOCCCNC(=O)C(c1ccc(C)cc1)N(Cc1cccs1)C(=O)CNC(C)=O (stereo unspecified)	-4	1	0	-2	0
CCn1c(C)nc2cc(C(=O)N/N=C/c3ccccc3)ccc21	3	-6	11	5	4
Cn1nc(C(=O)Nc2cc(Cl)ccc2N2CCCC2)c2ccccc2c1=O	nt	64*	nt	nt	nt
Cc1ccc(-n2nc(C)c3c(C)onc3c2=O)cc1	3	1	-9	nt	nt
COc1ccccc1C(=O)N=c1sc2c(C)ccc(OC)c2n1C	-9	62*	1	3	4
COc1ccc(CCn2c(SCCN3CCCCC3)nc3ccccc3c2=O)cc1OC	24	-3	-15	4	0
Fc1ccc(/C=N/Nc2nccnc2Cl)cc1	3	18	9	7	5
CCC(=O)Nc1nc2ccc3sc(C)nc3c2s1	-20	69*	12	-4	1
Nc1nonc1C(=O)N/N=C/c1cc(Br)ccc1O	-17	37	-22	0	22*
Nc1c(C(=O)O)cnc2c(-c3ccc(Cl)cc3)cnn12	13	98*	10	23	1
COc1cccc(C(=O)O/N=C/c2ccc(Sc3ccc(C)cc3)nc2)c1	12	3	-8	-1	1
CCN1CC=C2C(C#N)=C(N)C(C#N)(C#N)C(CCc3ccccc3)C2C1 (stereo unspecified)	nt	47	-1	nt	nt
CN1C(=O)/C(=C/c2cn(CC(=O)N3CCCCC3)c3ccccc23)c2ccccc21	-10	44	-23	54*	0
SMILES	PolyA inhibitor	AHR act	p-CIP stab down	Platelet DG rel	HIF act
N#Cc1ccccc1NC(=O)CSc1nnc(-c2ccccc2)n1-c1ccccc1	-2	65*	-3	1	0
COCCNC(=O)C(=O)Nc1cc2c3c(c1)CCC(=O)N3CCC2	-8	3	14	-4	0
CC1Oc2ccccc2OC1C(=O)Nc1ccccn1 (stereo unspecified)	-4	68*	-4	1	0
Nc1c2c(nc3sc4c(c13)CCCC4)CCCCCC2	-2	49*	7	0	1
CCOc1ccc(S(=O)(=O)/N=C(/Nc2ccc(C(C)=O)cc2)c2ccccc2)cc1	nt	65*	nt	nt	nt
CCCCn1c(/C=N/Nc2nc3ccccc3[nH]2)nc2ccccc21	-45	73*	-11	4	69*

Screening results (PubChem)
